TRHR enhancer: TRH receptor (human) allosteric enhancement; P34981; TRHR cells, fluo-8 calcium fluorescence, EC20 TRH enhancement; enhancement, % at 2 µM; hit rate 0.66% among 360,000; AID 493056; in the data active = enhancement above about 30%; also: 0% is about no effect
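Enhancer read-out: after compound pinning and an initial kinetic agonist-mode read, an EC20 of TRH (10 nM final) was injected and fluo-8 calcium signal (Ex 480/Em 530) followed at 1 s/cycle for 100 cycles in TRHR-expressing cells.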
D1 potentiator: human D1 dopamine receptor positive modulation; P21728; HEK293 TREx D1 cells, calcium flux, dopamine EC20 potentiation; hit rate 0.036% among 360,000; potentiation, % at 10 µM; AID 504651; in the data active = potentiation above about 30%; also: 0% is about no effect
Target sequence (P21728 whole entry, looked up): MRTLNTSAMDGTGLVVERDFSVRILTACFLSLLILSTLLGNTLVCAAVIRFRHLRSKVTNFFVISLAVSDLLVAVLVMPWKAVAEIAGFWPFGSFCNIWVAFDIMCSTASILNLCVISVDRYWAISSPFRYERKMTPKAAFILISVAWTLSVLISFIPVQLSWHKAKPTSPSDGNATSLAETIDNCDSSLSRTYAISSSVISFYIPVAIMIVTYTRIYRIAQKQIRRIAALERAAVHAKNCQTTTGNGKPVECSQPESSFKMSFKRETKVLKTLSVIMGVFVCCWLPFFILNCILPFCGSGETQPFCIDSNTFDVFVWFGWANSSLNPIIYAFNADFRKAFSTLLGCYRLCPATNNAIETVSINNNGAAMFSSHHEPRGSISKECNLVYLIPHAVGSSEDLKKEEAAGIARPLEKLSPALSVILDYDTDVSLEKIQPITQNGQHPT
D1 antagonist: antagonists of human D1 dopamine receptor. P21728. HEK293 TREx D1 cells, calcium flux, dopamine EC80; stronger effect = lower value. activity change, negative = inhibition, % at 10 µM. hit rate 3.2% among 360,000; in the data active = activity change below about -30%; also: % is scaled to controls: 0 for no effect and ±100 for the full control effect
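Calcium flux readout: force-coupled, inducible Hek293 Trex D1 line, cells induced overnight at 30 C with tetracycline, dye-loaded 30–90 min at RT. Antagonism scored against EC80 dopamine challenge given 180 s after compound.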
D1 ag: activates the human D1 dopamine receptor. P21728. HEK293 T-REx D1 cells, calcium flux, agonist mode. activation, % at 2 µM. hit rate 1% among 360,000; also: 0% is about no effect
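Inducible HEK293 T-REx D1 cells, force-coupled to calcium signalling, were plated at 4000 cells/well with tetracycline and held overnight at 30 C. After no-wash calcium dye loading, compound-evoked calcium rise over 180 s flagged agonists.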
TRHR agonist: agonists of human TRH receptor; TRHR cells, calcium flux fluo-8, FDSS agonist mode; activation, % at 2 µM; hit rate 0.18% among 360,000; also: 0% is about no effect
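Fluo-8-loaded TRHR cells; 10 s baseline, compound added, kinetic Ca2+ fluorescence read 1/s, agonist mode.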
An asterisk follows results filed as active; . = no result shown; ! = not confirmed by another sample. Rows were chosen to be rich in hits. Some 4.7% of all compounds tested hit in one or more screens of this group. Rule as the data show it, unless noted: active = activation above about 30%; inactive = the rest.

SMILES	TRHR enhancer	D1 potentiator	D1 antagonist	D1 ag	TRHR agonist
CCN1C(=O)/C(=C2\C=Cc3ccccc3N2CC)SC1=S	-8	-5	-33*	-2	0
CN(C)CCNC(=O)CN1C(=O)CCn2nc(-c3cn(C)c4ccccc34)cc21	-3	-3	-5	0	0
Cc1ccc(CSc2nnc(C)c(=O)n2N)cc1	-4	3	-48*	1	0
CC1=C(C(N)=O)C(c2ccc(Br)cc2)n2nc(CCCO)nc2N1 (stereo not drawn)	-1	-11	0	4	1
COc1cc(Cn2c(=O)oc3ccc(C)cc32)ccc1OC(C)C	-9	-12	-33*	11	1
O=C(NCCN1CCOCC1)C(=O)c1c[nH]c2ccccc12	2	1	-52*	2	0
CNS(=O)(=O)c1cccc(C(=O)OC2CCOC2=O)c1 (stereo not drawn)	-3	.	-10	7	1
COC(=O)c1ccc(NC(=O)c2cc(S(=O)(=O)N3CCOCC3)cn2C)cc1	-2	-3	-17	6	0
CCOC(=O)c1c(NC(=O)c2cc3nc(-c4ccccc4)cc(C(F)(F)F)n3n2)sc2c1CCC(C)C2 (stereo not drawn)	4	1	21	0	1
O=C(NCc1ccco1)C1CCN(C(=O)c2ccc([N+](=O)[O-])cc2)CC1	-4	-9	-45*	3	-1
CCc1ccc(-n2c(SC(CC)C(=O)N(CC)CC)nc3n[nH]c(C)c3c2=N)cc1 (stereo not drawn)	-1	4	15	3	-1
CCC(=O)N1c2ccc(S(=O)(=O)CCC(=O)NCc3cccc(OC)c3)cc2CC1C (stereo not drawn)	6	3	-15	-1	-1
Cc1ccc(CN2CCN(C(=O)c3ccco3)CC2)cc1	-2	-7	-30*	-2	0
CS(=O)(=O)c1ccc2nc(NC(=O)Nc3cccc(Cl)c3)sc2c1	1	-3	-26	34*	0
O=C(Cc1nnc(CNC(=O)c2ccccc2)o1)Nc1cc(C(F)(F)F)ccc1Cl	0	-4	18	1	0
CC1CCc2onc(C(=O)N3CCN(c4ccc(Cl)cc4)CC3)c2C1 (stereo not drawn)	7	-4	-2	5	-1
COc1ccc(N2CCN(C(=O)CNC(=O)Cn3cnc4sc(C)c(C)c4c3=O)CC2)cc1	-2	-8	-9	-1	0
Cc1ccc(NC(=O)C2C3CCC(O3)C2C(=O)O)c(Br)c1 (stereo not drawn)	5	0	9	2	0
CCn1cc(CN2CCc3c([nH]c4ccccc34)C2c2cccc(OC)c2)c(C)n1 (stereo not drawn)	-2	-3	-35*	24	0
COc1cccc(/C=C2\Oc3cc(OCC(=O)N4CCC[C@H]4C(=O)O)ccc3C2=O)c1	9	0	-6	2	0
Cc1ccc(C(=O)N[C@@H](C)CN2C3=NC[C@H](C)N3C[C@H]2Cc2ccc(O)cc2)cc1Br	0	-9	-65*	4	0
CN(C)S(=O)(=O)n1cc(/C=C(\NC(=O)c2ccccc2F)C(=O)NCCCn2ccnc2)c2ccccc21	-14	11	-38*!	3	1
Cc1ccc(N2C(=O)C3C4C=CC(CNC(=S)Nc5ccc(Cl)cc5)(O4)C3C2=O)cc1 (stereo not drawn)	-4	-10	-31*	13	0
O=C(Nc1cccc2ccccc12)N(CCO)C1CCS(=O)(=O)C1 (stereo not drawn)	0	3	-71*	-2	0
CCc1ccc(S(=O)(=O)c2nnn3c2nc(N(C)Cc2ccccc2)c2cc(Cl)ccc23)cc1	0	1	8	1	0
SMILES	TRHR enhancer	D1 potentiator	D1 antagonist	D1 ag	TRHR agonist
COc1cc2c(cc1OC)C1=C(C#N)CC/C(=N\S(=O)(=O)c3cccc(Cl)c3)N1CC2	-1	-10	-74*	3	1
Cc1c(-c2nc(-c3ccc4c(c3)OCO4)no2)nnn1-c1ccc(C(C)C)cc1	2	-1	-4	3	0
CC(=O)Oc1ccc(C(=O)Cc2ccccn2)c(O)c1	-5	-3	-12	2	0
O=C(COC(=O)CNC(=O)c1ccccc1F)Nc1cccc(S(=O)(=O)N2CCCCCC2)c1	-4	-4	-9	6	0
Cc1ccccc1OCc1ccc(-c2nc(C#N)c(NCc3cccnc3)o2)o1	-16	-2	-17	-1	1
Cc1ccc(-n2nc(CO)c(C(=O)NCCC(C)C)n2)cc1C	0	2	-47*	2	-1
Nc1ccc2c(c1)Cc1cc([N+](=O)[O-])ccc1-2	5	-6	-36*	122*	44*
Cc1ccccc1Cc1ccc(Cl)nn1	-1	-5	-44*	1	0
CC(C)(C)n1nc2c(c1NC(=O)Cc1cccs1)CSC2	-1	.	-81*	2	0
O=C(COC(=O)CCC1CCCC1)Nc1cccc(S(=O)(=O)N2CCOCC2)c1	-7	1	-9	1	-1
O=C1Cc2cc(NS(=O)(=O)c3cc(F)ccc3F)cc3c2N1CCC3	10	-4	-60*	1	0
CCn1cc(C(=O)NCCCN2CCCC(C)C2)c(=O)c2cc(S(=O)(=O)N(C)C3CCCCC3)ccc21 (stereo not drawn)	-4	7	-79*!	0	0
COc1ccc(-c2cc(C(=O)NCc3ccccc3)no2)cc1OC	25	0	2	37*	-1
CCOc1ccc(/C=C/C(=O)Nc2ccc(C(N)=O)cc2)cc1OC	3	-7	-3	5	1
CC(=O)Nc1ccc(NC(=O)c2oc3ccc4c(c3c2C)C(=O)CC(C)(C)O4)cc1	3	-5	2	1	0
COc1ccc(NC(=O)c2ccc3c(=O)n4nc(Nc5ccccc5C)sc4nc3c2)cc1Cl	9	0	-2	1	0
c1ccc(CN2CCC(Nc3nc(-c4ccccc4)nc4ccccc34)CC2)cc1	1	-2	-1	7	1
Cc1ccc(NC(=O)Cn2c(SCc3ccc(F)cc3)nc3cccnc32)cc1F	-4	-2	-3	11	1
COCCNC(=O)c1cc2c(s1)-c1ccc(Cl)cc1SC2	7	-9	-92*	4	0
Cc1cc(C)c2c(CC(=O)N(Cc3ccc(Cl)cc3)Cc3ccco3)coc2c1	12	2	16	38*	6
COc1ccc(Oc2ccc(N/C=C3/CCCC3=O)cc2)cc1	0	-10	-31*	2	0
CC(C)Cn1c2c(c(=O)[nH]c1=O)C(C(F)(F)F)(C(F)(F)F)N=C(CCC1CCCCC1)N2	5	8	0	31*	1
CCC(C)(C)NC(=O)c1cc(C(=O)OC)cc([N+](=O)[O-])c1	6	-2	-1	-1	0
O=C(Cc1csc(Nc2nc(=S)[nH]c3ccccc23)n1)NCCCN1CCN(c2ccccc2F)CC1	-5	-17	-86*	0	0
COc1ccc(S(=O)(=O)Nc2ccccc2C(=O)Nc2nc(-c3ccc(F)cc3)cs2)cc1OC	-5	-5	-22	13	2

Screens: PubChem, National Center for Advancing Translational Sciences (NCATS)
